About 83,000 compounds went through this panel and 20% of them were active in at least one assay; those are over-represented in the sample as a whole.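 The test compound was applied at a single concentration to cells in 96-well plates for 48 hours, and percent growth was recorded.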 A number with no mark means an inactive call. Activity calls are given as the source filed them. How the source made its calls: active means growth percent below 10; inactive means the rest.

Experimental findings from PubChem BioAssay (NCI) are described below.

Some test systems named below: SK-MEL-2 melanoma; EKVX NSCLC; SN12C renal; UO-31 renal; ACHN renal; CAKI-1 renal; A498 renal; MOLT-4 leukemia; SR leukemia; RPMI-8226 leukemia; OVCAR-8 ovarian; OVCAR-5 ovarian; OVCAR-4 ovarian; SK-OV-3 ovarian; IGROV1 ovarian; OVCAR-3 ovarian; HS 578T breast; NCI/ADR-RES ovarian; TK-10 renal; CCRF-CEM leukemia.
What all share (test): NCI-60 one-dose screen, 48 h (100 = growth as untreated, 0 = no growth, -100 = all killed)
Holding throughout (conditions): 10 µM

As for `COc1cc2cc(Oc3ccc(NC(=O)c4cc(C(F)(F)F)cc(C(F)(F)F)c4)cc3)c(C)nc2cc1OC`, the growth is 64.6% with SK-MEL-2 melanoma; 30.4% in the test with EKVX NSCLC; 30.8% in the test on SN12C renal; 30.9% in the test with UO-31 renal; 32.3% in the test on ACHN renal; 30.2% in the test with CAKI-1 renal. For the same compound, the growth was 40.5% in the test with A498 renal; 39.4% in the test with MOLT-4 leukemia; 52.8% in the test with SR leukemia; 17.7% in the test on RPMI-8226 leukemia; 48.2% with OVCAR-8 ovarian; 67.7% in the test with OVCAR-5 ovarian. Besides, the growth is 52.4% with OVCAR-4 ovarian; 44.5% with SK-OV-3 ovarian; 43.9% in the test with IGROV1 ovarian; 15.2% in the test with OVCAR-3 ovarian; 73.1% with HS 578T breast.

Turning to `c1ccc(/C(=N\Nc2ccc3ccccc3n2)c2ccccn2)cc1`, the growth with SK-MEL-2 melanoma was -9.63% (active); in the test with EKVX NSCLC, 15.1%; in the test with SN12C renal it was 18.5%; in the test with UO-31 renal, 13.7%; in the test on ACHN renal it was 0.2% (active); in the test with CAKI-1 renal, -2.91% (active). Moreover, the growth is -47.3% (active) in the test with A498 renal; -21.8% (active) in the test on MOLT-4 leukemia; -23.6% (active) in the test on SR leukemia; 9.21% (active) with RPMI-8226 leukemia; 11.1% with OVCAR-8 ovarian; 51.1% in the test with OVCAR-5 ovarian. The growth with OVCAR-4 ovarian is 10.1%; in the test on SK-OV-3 ovarian it was 20.5%; with IGROV1 ovarian, 2.49% (active); with OVCAR-3 ovarian it was 22.1%; in the test with HS 578T breast, 14.7%; in the test with NCI/ADR-RES ovarian it was 11.4%.

With `Cc1c(C(N)=O)sc2c1c(=O)n(Cc1ccccc1)c1nnc(-c3ccc(Br)cc3)n21`, the growth in the test on SK-MEL-2 melanoma was 42.5%; in the test with EKVX NSCLC, 36.7%; with SN12C renal, 32.8%; with TK-10 renal, 47.4%; in the test with ACHN renal, 10.1%; in the test with CAKI-1 renal, 1.27% (active). The growth with A498 renal is 56%; with RPMI-8226 leukemia, 12.1%; with OVCAR-8 ovarian it was 0.274% (active); in the test on OVCAR-5 ovarian, 48.6%; with OVCAR-4 ovarian it was 40.2%; in the test on SK-OV-3 ovarian it was 33.2%. Besides, the results for the growth in the test on OVCAR-3 ovarian, in the test on HS 578T breast and with NCI/ADR-RES ovarian were 49.5%, 73.6% and 6.12% (active), respectively.

As for `COc1nc2c(c(=O)n1C)CN(c1ccccc1)C(=O)C(C)N2` (stereo unspecified), the growth in the test on SK-MEL-2 melanoma was 90.8%; in the test with EKVX NSCLC, 96.4%; with SN12C renal, 92%; in the test with UO-31 renal, 78.7%; with ACHN renal, 93.9%; in the test with CAKI-1 renal it was 100%. Moreover, the growth in the test with A498 renal is 115%; with CCRF-CEM leukemia, 97.2%; in the test on MOLT-4 leukemia, 93.7%; in the test on RPMI-8226 leukemia it was 96%; with OVCAR-8 ovarian, 93.4%; with OVCAR-5 ovarian, 93.2%. The growth in the test with OVCAR-4 ovarian was 91.9%; in the test with SK-OV-3 ovarian it was 107%; in the test on IGROV1 ovarian it was 106%; with OVCAR-3 ovarian, 112%; with NCI/ADR-RES ovarian, 91%.

In the case of `CCn1cc(C(=O)O)c(=O)c2cc(F)c(N3CCNCC3)cc21`, the growth was 113% in the test on SK-MEL-2 melanoma; 102% in the test on EKVX NSCLC; 106% in the test with SN12C renal; 116% in the test with TK-10 renal; 95.5% with ACHN renal; 96.5% in the test with CAKI-1 renal. In addition, the growth was 117% in the test on A498 renal; 93.5% with MOLT-4 leukemia; 100% with SR leukemia; 104% in the test on RPMI-8226 leukemia; 97% with OVCAR-8 ovarian; 111% in the test on OVCAR-4 ovarian. Moreover, the growth with SK-OV-3 ovarian was 113%; with OVCAR-3 ovarian, 114%; in the test on HS 578T breast, 111%; with NCI/ADR-RES ovarian it was 110%.

On to `O=C1CC(=O)N(C(=O)c2nn(-c3ccc(Cl)cc3)cc2O)N1`, for which the growth in the test on SK-MEL-2 melanoma was 53%; with EKVX NSCLC, 29.6%; with SN12C renal, 45.1%; with UO-31 renal it was 25.6%; in the test on ACHN renal it was 38.3%; in the test on CAKI-1 renal, -7.19% (active). The growth is 113% in the test on A498 renal; 16.6% with MOLT-4 leukemia; -31.9% (active) in the test with SR leukemia; -8% (active) in the test on RPMI-8226 leukemia; 30.1% with OVCAR-8 ovarian; 65.2% in the test with OVCAR-5 ovarian. The growth in the test with OVCAR-4 ovarian is 34.1%; in the test on SK-OV-3 ovarian, 40.7%; in the test with IGROV1 ovarian it was 34.4%; in the test with OVCAR-3 ovarian, -4.11% (active); in the test with HS 578T breast, 121%; in the test with NCI/ADR-RES ovarian, 33.6%.

With `COc1cc(/C=C2\CCCC3C2=Nc2ccccc2NC3c2cc(OC)c(OC)c(OC)c2)cc(OC)c1OC` (stereo unspecified), the growth in the test on SK-MEL-2 melanoma was 17.9%; in the test with EKVX NSCLC, 59.8%; in the test with SN12C renal, -4.27% (active); with UO-31 renal, 5.57% (active); in the test with ACHN renal, -23% (active); in the test with CAKI-1 renal, 6.51% (active). For the same compound, the growth in the test on A498 renal is -22.4% (active); in the test with MOLT-4 leukemia, 0.606% (active); in the test on SR leukemia, 2.76% (active); with RPMI-8226 leukemia, -10.9% (active); with OVCAR-5 ovarian, 16.5%; in the test with OVCAR-4 ovarian, 33.5%. Further, the growth is 45.4% in the test on SK-OV-3 ovarian; -21% (active) in the test with IGROV1 ovarian; -7.11% (active) in the test with OVCAR-3 ovarian; 53.2% with HS 578T breast; 5.96% (active) in the test on NCI/ADR-RES ovarian.

Regarding `CS(=O)(=O)c1nccc(-c2c(-c3cccc(OCCc4ccccc4)c3)nc3sccn23)n1`, the growth in the test on SK-MEL-2 melanoma was 107%; in the test on EKVX NSCLC, 98.6%; with SN12C renal, 95.5%; in the test with UO-31 renal, 71.5%; with ACHN renal, 101%; with CAKI-1 renal, 85.7%. The growth was 91.7% in the test with A498 renal; 91.3% in the test on CCRF-CEM leukemia; 84.5% with MOLT-4 leukemia; 96.9% in the test on RPMI-8226 leukemia; 98% with OVCAR-8 ovarian; 103% in the test on OVCAR-5 ovarian. Also, the growth was 100% in the test with OVCAR-4 ovarian; 96.5% with SK-OV-3 ovarian; 88.7% with IGROV1 ovarian; 104% in the test on OVCAR-3 ovarian; 92.4% in the test on HS 578T breast; 99.9% in the test on NCI/ADR-RES ovarian.

Take `OC(CCN1CCCC1)(c1ccccc1)C1CCCCC1` (stereo unspecified): the growth is 111% in the test with SK-MEL-2 melanoma; 97.5% in the test on EKVX NSCLC; 95.9% in the test with SN12C renal; 108% in the test with TK-10 renal; 94.7% in the test on ACHN renal; 95.7% in the test on CAKI-1 renal. Besides, the growth in the test with A498 renal is 116%; in the test on MOLT-4 leukemia it was 109%; in the test with SR leukemia it was 123%; in the test on RPMI-8226 leukemia it was 114%; with OVCAR-8 ovarian, 104%; in the test on OVCAR-4 ovarian it was 104%. Also, the growth in the test on SK-OV-3 ovarian was 120%; in the test with OVCAR-3 ovarian, 105%; in the test on HS 578T breast it was 103%.
